The list is not random: actives were taken first. Their share in the collection is about 8%.
VP16 counter: Gal4-VP16 reporter inhibition counter-screen; Drosophila S2 Gal4-VP16 UAS-luciferase, luminescence, 20 h; AID 2546; 310,000 compounds, 3.5% hits; Potency, µM (series often up to 53.6 µM), for inactives: at the highest dose activity, negative = inhibition, hits mostly inhibitors;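 note: Gal4-VP16 expression switched on by copper sulfate through the metallothionein promoter; potency is the fitted concentration of half-maximal effect; nearly all actives have a fitted effect of over 50% in size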
RORgamma inh: inhibitors of mouse ROR gamma transcriptional activity. 310,000 compounds, 5.4% hits. Drosophila S2 Gal4-RORgamma UAS-luciferase reporter, 20 h. P51450. Potency, µM (top dose mostly 53.6 µM), for inactives: at the highest dose activity change, negative = inhibition, actives largely listed as inhibitors; note: potency is the fitted concentration of half-maximal effect; nearly all actives have a fitted effect of over 60% in size
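Stable Schneider cell line, Gal4 DNA-binding domain fused to ROR gamma, UAS-luciferase. Cmpd 1 hr RT → CuSO4 700 uM final → 20 hr RT → luciferase reagent 10 min → luminescence.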
ELG1 DNA repair: ELG1-dependent DNA repair inhibition; HEK293T ELG1-luciferase reporter, luminescence, 16 h; DNA damage induced by 5-fluorouridine; Potency, µM (top dose mostly 46.1 µM), for inactives: at the top dose activity change, negative = inhibition, actives largely listed as inhibitors; 330,000 compounds, 2.3% hits; note: potency is the fitted concentration of half-maximal effect; nearly all actives have a fitted effect of over 55% in size
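Step one: seed 2,000 cells per well. Step two: pin-transfer compound or DMSO alongside 5-fluorouridine. Step three: incubate 16 hr, 37 °C, 5% CO2. Step four: add ONE-Glo, wait 30 min, read luminescence.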
Coupling enz: counter-screen for Giardia aldolase inhibitors: coupling enzyme system; activity change, negative = inhibition, % at 58.2 µM, hits read low; coupling enzyme system counterscreen, AmpLite Red fluorescence; 290,000 compounds, 0.67% hits; AID 2472; in the data active = activity change below about -30%
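First, compound is pin-transferred into glyceraldehyde-3-phosphate coupling-enzyme reagent at 57.5 uM final and held 10 min at RT. Next, substrate, coupling system and AmpLite Red are added. After 20 min RT, fluorescence (525/598 nm) is read.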
TSHR antagonist: human thyrotropin receptor antagonism; TSHR-expressing cells, TSH-stimulated cAMP HTRF, 2 h; stronger effect = lower value; 330,000 compounds, 0.2% hits; activity change, negative = inhibition, % at 11.5 µM; P16473; AID 504810;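 active = activity change below a set negative limit, meaning inhibition stronger than a set level, cut at about -70% in these data; inconclusive = activity change between two set negative limits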
Target sequence (P16473 whole entry, looked up): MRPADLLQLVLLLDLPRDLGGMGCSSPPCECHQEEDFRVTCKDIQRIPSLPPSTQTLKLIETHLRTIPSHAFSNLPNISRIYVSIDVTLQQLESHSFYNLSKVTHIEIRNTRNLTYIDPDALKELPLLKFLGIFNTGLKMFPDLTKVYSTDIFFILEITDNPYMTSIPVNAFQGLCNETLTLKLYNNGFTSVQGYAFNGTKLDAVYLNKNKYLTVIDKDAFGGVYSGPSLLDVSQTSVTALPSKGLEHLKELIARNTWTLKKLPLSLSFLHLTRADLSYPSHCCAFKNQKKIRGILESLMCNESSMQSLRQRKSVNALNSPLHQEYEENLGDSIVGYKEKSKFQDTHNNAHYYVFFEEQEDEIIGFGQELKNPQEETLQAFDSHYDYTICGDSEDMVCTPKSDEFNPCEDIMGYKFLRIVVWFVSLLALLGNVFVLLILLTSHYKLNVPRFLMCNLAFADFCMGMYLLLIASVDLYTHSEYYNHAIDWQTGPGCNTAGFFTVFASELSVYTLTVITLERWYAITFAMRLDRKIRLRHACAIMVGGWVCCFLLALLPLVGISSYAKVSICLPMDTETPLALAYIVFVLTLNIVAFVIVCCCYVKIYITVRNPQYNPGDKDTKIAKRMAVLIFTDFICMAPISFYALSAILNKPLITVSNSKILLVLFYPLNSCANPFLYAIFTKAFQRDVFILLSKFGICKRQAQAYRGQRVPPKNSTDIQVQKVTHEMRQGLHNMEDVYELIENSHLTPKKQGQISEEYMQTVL
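Freshly harvested TSHR cells receive pin-tooled compound, then EC80 TSH at 4nM final. After 2 hours at 37 deg C, antibody in lysis buffer and cAMP-d2 are added; 30 minutes at ambient temperature precede the HTRF read.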
* hit, by the source's call; ? = inconclusive; . = no result shown; [ ] = dose if it differs, or a comment. Unless noted, calls come from the whole dose curve; as a rule, active = well fitted curve in the direction sought with a large enough effect; inconclusive = small, poorly fitted or top-dose-only effect, or another doubt; inactive = no such curve, though single readings can be large; an effect the other way counts as inactive or inconclusive. % is set by controls: 0 for no effect and ±100 for the full control effect.

SMILES	VP16 counter	RORgamma inh	ELG1 DNA repair	Coupling enz	TSHR antagonist
Cc1nn(-c2ccccn2)c2c1C(c1c(F)cccc1Cl)C1=C(N2)c2ccccc2C1=O (stereo unspecified)	7.94µM*	1.58µM*	14.6µM*	-2.8	-1.9
O=C1OC(/C(=C\Nc2ccc(F)cc2F)[N+](=O)[O-])c2ccccc21 (stereo unspecified)	?	14.1µM*	4.2%	2.5	15.3
Clc1ccc(-c2cc(-c3nnc4n3CCCCC4)c3ccccc3n2)cc1	3.16µM*	?	22.3%	5.3	6.6
COc1ccc(C(=O)Nc2cccc(C(=O)O)c2)cc1S(=O)(=O)N1CCCC1	-7.6%	15.1%	-10.4%	-3.4	-4.9
CC(NC(=O)Nc1ccccc1)C(c1ccccc1)N1CCOCC1 (stereo unspecified)	-8.5%	?	6.6%	-1.4	10.8
Cc1ccc(C(=O)NC(C)c2ccc(-n3ccnc3)cc2)o1 (stereo unspecified)	.	.	6.2%	.	3.4
N=C1CCC(=N)c2c1c(O)c1ccccc1c2O	-13.3%	-5.3%	?	-31.8*	3.5
COc1cccc(NC(=S)N/N=C2\CC(C)(C)Oc3ccc(O)cc32)c1	4.47µM*	7.08µM*	?	-3.3	-0.7
COc1ccc2nc(N3CCC(C)CC3)c(C#N)cc2c1	?	?	?	-25.4	-3.0
O=C(C1CCN(S(=O)(=O)c2cccc3cccnc23)CC1)N1CCn2c1nc1ccccc12	-4.1%	-0.2%	23.1µM*	0.0	-14.2
O=[N+]([O-])C1=CC=C2C(=NC3(CCCCC3)N2O)C1=NC1CCCCC1	-12.8%	11.8%	10.5%	-20.7	9.6
CC(C)(C)NC(=S)NC(=O)C12CC3CCC(CC(C3)C1)C2	4.47µM*	2.82µM*	14.2%	-1.5	5.6
COC(=O)CCC(=O)OC1(C)C(=O)C=C2C=C(C3CC3)N(CCN3CCOCC3)C=C2C1=O (stereo unspecified)	7.0%	8.1%	1.7%	-45.8*	-6.8
CC1(C)Cc2c(c(N3CCOCC3)nc3sc(C(=O)Nc4ccc(Cl)cc4)c(N)c23)CO1	18.6%	?	0.92µM*	-5.1	-5.6
O=c1c2ccccc2n2c(-c3cccc(Cl)c3)nnc2n1Cc1ccccc1	?	25.9%	?	-0.4	38.6
CN(Cc1ccccc1)c1ccc(C(CC(N)=O)NC(=O)c2ccc(Br)cc2)cc1[N+](=O)[O-] (stereo unspecified)	?	?	?	0.0	6.1
CN(C)c1ccc(/C=N/NC(=O)CN(c2ccccc2Cl)S(C)(=O)=O)cc1Br	?	-8.8%	10.3µM*	-9.5	34.5
O=C(O)c1ccccc1SC1CC(=O)N(c2ccc3c(c2)OCO3)C1=O (stereo unspecified)	?	3.16µM*	6.9%	0.6	11.6
Cc1nc(NC(=O)/C=C/c2ccccc2)sc1C(=O)Nc1ccc(Cl)cc1	?	-37.7%	-17.4%	0.6	13.1
COc1ccc(Cl)cc1C(=O)Nn1c(-c2cccs2)nc2ccccc2c1=O	-5.2%	15.1%	6.51µM*	3.8	28.8
CC(C)=CCC/C(C)=C/C=N/NC(=O)c1cccc([N+](=O)[O-])c1	1.41µM*	1.58µM*	-3.1%	0.0	-4.5
COc1ccccc1C(=O)CC(=O)c1ccccc1	-67.7%	10µM*	?	0.4	2.8
COc1ccccc1NC(=O)C1=C(C)Nc2nc(-c3cccs3)nn2C1c1cccnc1 (stereo unspecified)	-0.3%	-25.0%	18.4µM*	3.4	5.5
COc1ccccc1-c1cc(C(F)(F)F)nc(S(=O)(=O)CCCC(=O)O)n1	?	?	15.1%	5.0	7.3
O=C(N/N=C/c1c[nH]c2ccccc12)c1sc2ccccc2c1Cl	?	?	?	-2.6	-2.3
SMILES	VP16 counter	RORgamma inh	ELG1 DNA repair	Coupling enz	TSHR antagonist
Cc1nc(NC(=S)NC(=O)c2cncc(Br)c2)ccc1Br	1.3%	-44.9%	11.4%	0.9	6.6
CCCn1c(C(O)c2ccc(C)cc2)nc2ccccc21 (stereo unspecified)	?	2.82µM*	-6.0%	-0.8	-13.4
CC(C)(S)[C@H](N)C(=O)O	-6.9%	24.3%	.	5.5	.
Cc1ccc(N)cc1[N+](=O)[O-]	-6.5%	1.6%	.	.	.
Cc1cccc(NC(=O)c2ccc(S(=O)(=O)N3CC(C)OC(C)C3)cc2)n1 (stereo unspecified)	.	.	-26.3%	.	-8.5
CN1C(=O)C(CCC(=O)O)NC1=S (stereo unspecified)	4.1%	-74.2%	24.9%	-0.1	-2.5
O=C(c1ccccc1)N1CCN(S(=O)(=O)c2ccc(Cl)c(C(F)(F)F)c2)CC1	.	.	-6.2%	.	40.8
COc1cccc(NC(=S)N/N=C2\CC3CCC2(C)C3(C)C)c1 (stereo unspecified)	5.01µM*	0.562µM*	?	-1.7	-17.4
CC(C)CO/N=C1/C[C@@H](O)[C@@H](O)[C@@H]2[C@@H]3C(=O)N(c4cccc(Oc5ccccc5)c4)C(=O)[C@H]3CC[C@@H]12	-7.0%[10 µM]	-4.3%[10 µM]	.	0.6	.
CC(/C=C\C=C\c1ccccc1)=N\NC(=O)c1cncc(Br)c1	6.31µM*	4.47µM*	?	-1.4	18.4
Cc1ccsc1C(=O)NN=C1CCCCCC1	0.3%	?	?	2.4	0.2
CC1CCCC(NC(=O)CSC2CCCCC2)C1C (stereo unspecified)	?	10.5%	8.2%	1.3	-10.0
Cc1ccc(N(CC(=O)N/N=C/c2cccc(Br)c2)S(C)(=O)=O)cc1	4.0%	-11.8%	-3.4%	-31.3*	-6.4
O=C1c2cccc3c([N+](=O)[O-])ccc(c23)C(=O)N1O	12.6µM*	?	13.4%	0.2	0.2
Cc1ccccc1C(=O)NC(=S)Nc1sc2c(c1C#N)CCCC2	11.2µM*	3.55µM*	?	1.9	-2.4
Cc1sc2ncnc(N3CCCCC3)c2c1C	-8.1%	0.7%	?	2.1	-9.3
COc1ccc(-c2cnn3c(N)c(S(=O)(=O)C(C)(C)C)cnc23)cc1	?	11.2µM*	10.4%	-10.9	14.6
Cc1cc(C)cc(NC(=O)C(=O)NCC2CCCN2S(=O)(=O)c2cccs2)c1 (stereo unspecified)	.	.	-28.1%	.	-4.7
O=C(Nc1cccn(Cc2cccc(F)c2)c1=O)NC1CCCCC1	-8.4%	?	?	-21.3	-11.9
Cc1ccccc1CNC(=O)C1CCCN(c2nnc(C)c3c(C)n(-c4ccccc4)nc23)C1 (stereo unspecified)	?	-16.6%	?	2.5	13.0
CCc1ccc2[nH]c3nc(SCC(=O)NNC(=O)c4ccc(C(C)(C)C)cc4)nnc3c2c1	0.1%[0.365 µM]	12.6µM*	-0.9%	1.0	-3.5
Cc1ccc(C(=O)NCCc2nnc3ccc(NCc4ccc5c(c4)OCO5)nn23)cc1	-1.5%	-13.0%	-4.7%	.	20.8
CCN(Cc1ccncc1)Cc1c(O)ccc2ccccc12	-15.5%	-36.2%	?	-33.2*	3.1
Cc1ccc2[nH]c3c(c2c1)CCCC3NC(=O)CCl (stereo unspecified)	?	-15.0%	17.8µM*	-15.6	-2.2
O=C(N/N=C/c1ccc([N+](=O)[O-])cc1)c1cccs1	-4.1%	?	?	1.4	1.6

Screens: PubChem, National Center for Advancing Translational Sciences (NCATS)
